# Results from PubChem BioAssay (EPA / NIEHS).
# Results filed as inconclusive are left out. The source made the active and inactive calls. The calls were made as follows: active = hit-call score of the fitted dose curve at least 0.9, where 1 is the maximum; inconclusive = response in the unintended direction; inactive = score below 0.9.
# Assays:
# [1] = target: Androgen receptor (Homo sapiens) (UniProt P10275); assay: ATG_AR_TRANS: Attagene TRANS-FACTORIAL HepG2 Assay for human Androgen Receptor (AR) (AID 2282973); details: HepG2 Attagene TRANS-FACTORIAL AR reporter transcription
# Summary of the method: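 Chimeric nuclear receptor–Gal4 activity was assessed in human HepG2 hepatocytes after 24 h chemical dosing. Induced reporter mRNA was detected via labelled RT-PCR fragments on capillary electrophoresis, and gain of signal was analysed against DMSO.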
# [2] = target: human Fibroblast Growth Factor Receptor 1 (FGFR1), FGFR1 (gene 2260) (UniProt P11362); assay: NVS_ENZ_hFGFR1: NovaScreen (NVS) Enzymatic Assay for human Fibroblast Growth Factor Receptor 1 (FGFR1) (AID 2283159)
# Summary of the method: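 Cell-free recombinant kinase with fluorescent substrate, product separated by electrophoretic mobility shift; read 1 hour after dosing, loss of signal relative to DMSO. Initial screen in duplicate at 25 uM, actives followed in concentration series.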
# [3] = target: rat Monoamine Oxidase, MAO-B, Peripheral (MAOBP), Maob (gene 25750) (UniProt P19643); assay: NVS_ENZ_rMAOBP: NovaScreen (NVS) Enzymatic Assay for rat Monoamine Oxidase, MAO-B, Peripheral (MAOBP) (AID 2283242)
# [4] = target: bovine Gamma-Aminobutyric Acid Type A Receptor BDZ, alpha 1 site (GABARa1), GABRA1 (gene 780973) (UniProt P08219); assay: NVS_LGIC_bGABARa1: NovaScreen (NVS) Ligand-Gated Ion Channel Assay for bovine Gamma-Aminobutyric Acid Type A Receptor BDZ, alpha 1 site (GABARa1) (AID 2283321)
# Summary of the method: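 Radioligand competition binding on bovine cortical membranes, 0.75 h, filter-based scintillation counting. Primary single concentration 25 uM in duplicate; actives rerun in concentration-response to 50 uM max. Loss of signal fitted versus DMSO.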
# [5] = target: rat Gamma-Aminobutyric Acid Type A Receptor BDZ, alpha 6 site (GABARa6), Gabra6 (gene 29708) (UniProt P30191); assay: NVS_LGIC_rGABARa6: NovaScreen (NVS) Ligand-Gated Ion Channel Assay for rat Gamma-Aminobutyric Acid Type A Receptor BDZ, alpha 6 site (GABARa6) (AID 2283339)
# Summary of the method: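 Rat cerebellar membranes; radioligand binding, filtration and scintillation counting, read 1 h after dosing. Single-concentration duplicate screen at 25 uM, then concentration-response up to 50 uM for actives; loss of signal fitted versus DMSO baseline.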
# [6] = target: Norway rat Vesicular Monoamine Transporter (VMAT2), neurotransmitter transporter, Slc18a2 (gene 25549) (UniProt Q01827); assay: NVS_TR_rVMAT2: NovaScreen (NVS) Transporter Assay for Norway rat Vesicular Monoamine Transporter (VMAT2), neurotransmitter transporter (AID 2283376);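 also: actives lower the bound radioligand signal below the DMSO level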
# Summary of the method: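 Radioligand displacement binding on rat forebrain tissue preparation, filter-based scintillation read-out 1 hour after dosing. Primary screen in duplicate at 25 uM, then concentration series for actives; loss of signal versus DMSO.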
# [7] = target: human Phosphatase and Tensin Homolog (PTEN), PTEN (gene 5728) (UniProt P60484); assay: NVS_ENZ_hPTEN: NovaScreen (NVS) Enzymatic Assay for human Phosphatase and Tensin Homolog (PTEN) (AID 2283203)
# Summary of the method: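 Cell-free recombinant human PTEN with fluorescent substrate; product separated by electrophoretic mobility shift and read by fluorescence 1 h after dosing. Primary screen in duplicate at 25 uM, actives followed in concentration series versus DMSO.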
# [8] = target: human Caspase 2 (CASP2), CASP2 (gene 835) (UniProt P42575); assay: NVS_ENZ_hCASP2: NovaScreen (NVS) Enzymatic Assay for human Caspase 2 (CASP2) (AID 2283135)
# Summary of the method: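 E. coli-expressed enzyme in a cell-free protease assay, fluorescence read 1 h after dosing. Compounds at 25 uM in duplicate, with concentration-response up to 50 uM for hits; loss of signal against DMSO baseline.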
# [9] = target: Voltage-dependent N-type calcium channel subunit alpha-1B (Rattus norvegicus) (UniProt Q02294); assay: NVS_IC_rCaChN: NovaScreen (NVS) Ion Channel Assay for rat Calcium Channel, Type N (CaChN) (AID 2283317)
# [10] = target: human Caspase 10 (CASP10), CASP10 (gene 843) (UniProt Q92851); assay: NVS_ENZ_hCASP10: NovaScreen (NVS) Enzymatic Assay for human Caspase 10 (CASP10) (AID 2283133)
# Summary of the method: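 Recombinant human caspase-10 from E. coli, cell-free fluorogenic substrate assay read 1 h after dosing. Primary duplicate screen at 25 uM; hits (e.g. ≥30% inhibition) run singly in concentration-response up to 50 uM, normalised to DMSO.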
# [11] = target: human Aurora Kinase A - serine/threonine-protein Kinase 6 (AurA), AURKA (gene 6790) (UniProt O14965); assay: NVS_ENZ_hAurA: NovaScreen (NVS) Enzymatic Assay for human Aurora Kinase A - serine/threonine-protein Kinase 6 (AurA) (AID 2283142)
# Summary of the method: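 Cell-free enzymatic assay with human Aurora A, 1 hour after dosing. Fluorescent substrate turnover detected after electrophoretic mobility shift separation of substrate and product. Screened at 25 uM, actives retested in concentration-response up to 50 uM.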
# [12] = target: human Epidermal Growth Factor Receptor (EGFR), EGFR (gene 1956) (UniProt P00533); assay: NVS_ENZ_hEGFR: NovaScreen (NVS) Enzymatic Assay for human Epidermal Growth Factor Receptor (EGFR) (AID 2283151)
# Summary of the method: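 Cell-free kinase assay, fluorescence plus electrophoretic mobility shift separating substrate and product, read 1 hour after dosing; loss of signal vs DMSO. Duplicate screen at 25 uM, then concentration-response to 50 uM.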
# [13] = target: human Raf-1 Proto-Oncogene, serine/threonine Kinase (RAF1), RAF1 (gene 5894) (UniProt P04049); assay: NVS_ENZ_hRAF1: NovaScreen (NVS) Enzymatic Assay for human Raf-1 Proto-Oncogene, serine/threonine Kinase (RAF1) (AID 2283216)
# Summary of the method: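 Cell-free recombinant kinase with specific fluorescent substrate, product separated by electrophoretic mobility shift; read 1 h after dosing. Primary screen at 25 uM in duplicate; hits then run in concentration-response up to 50 uM, fitted as loss of signal versus DMSO.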
# [14] = test system: rat Monoamine Oxidase, MAO-A, Peripheral (MAOAP), gene 29253; assay: NVS_ENZ_rMAOAP: NovaScreen (NVS) Enzymatic Assay for rat Monoamine Oxidase, MAO-A, Peripheral (MAOAP) (AID 2283237)
# Summary of the method: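 Rat liver mitochondrial membranes served as the MAO-A source, with enzyme activity measured by radiometric scintillation counting 1.17 hours after dosing. Loss of signal was fitted against DMSO; primary screen used 25 uM in duplicate, follow-up used concentration series.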
# [15] = target: rat Monoamine Oxidase, MAO-B, Central (MAOBC), Maob (gene 25750) (UniProt P19643); assay: NVS_ENZ_rMAOBC: NovaScreen (NVS) Enzymatic Assay for rat Monoamine Oxidase, MAO-B, Central (MAOBC) (AID 2283238)
# Summary of the method: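 MAO-B activity in rat brain tissue preparation, cell-free, measured radiometrically by scintillation counting 1.17 h after dosing. Screened in duplicate at 25 uM; actives then in concentration-response up to 50 uM. Loss of signal versus DMSO scored.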
# [16] = test system: rat Monoamine Oxidase, MAO-A, Central (MAOAC), gene 29253; assay: NVS_ENZ_rMAOAC: NovaScreen (NVS) Enzymatic Assay for rat Monoamine Oxidase, MAO-A, Central (MAOAC) (AID 2283243);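 also: potency refers to inhibition seen as signal drop below DMSO baseline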
# Summary of the method: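 Inhibition of rat brain-derived MAO-A was read by scintillation counting after 1.5 h exposure. Compounds screened first at 25 uM in duplicate, then in dose series if active.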
# [17] = ATG_M_32_XSP2: Attagene TRANS-FACTORIAL Multi-Species (XSP2) HepG2 Assay for M19 Transcription Factor (Internal Marker) (AID 2283826)
# Summary of the method: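 An internal background marker among multiplexed transfected reporters in HepG2 liver cells was measured 24 h after dosing. Androgen receptor stimulation came from 3 nM 6-alpha-fluorotestosterone and 1.5 nM norgestrel.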
# [18] = target: human Acetylcholinesterase (AChE), ACHE (gene 43) (UniProt P22303); assay: NVS_ENZ_hAChE: NovaScreen (NVS) Enzymatic Assay for human Acetylcholinesterase (AChE) (AID 2283129)
# Summary of the method: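 Cell-free colorimetric enzyme-activity assay; compounds read 0.33 hour after dosing, loss of signal vs DMSO baseline. Primary screen in duplicate at 25 uM single concentration, with active compounds retested in concentration series.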
# [19] = target: rat Oxytocin Receptor (OXT), Oxtr (gene 25342) (UniProt P70536); assay: NVS_GPCR_rOXT: NovaScreen (NVS) G Protein-Coupled Receptor Assay for rat Oxytocin Receptor (OXT) (AID 2283330)
# Summary of the method: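 Radioligand displacement on rat uterine membranes, 1 h incubation, filter-based scintillation counting. Chemicals were screened in duplicate at 25 uM, and those passing threshold were retested in concentration-response up to 50 uM. Loss of binding was fitted versus DMSO.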
# [20] = target: Bile acid receptor (Homo sapiens) (UniProt Q96RI1); assay: NVS_NR_hFXR_Agonist: NovaScreen (NVS) Nuclear Receptor Binding Assay for human Farnesoid X Receptor Agonism (FXR) (AID 2283347)
# Summary of the method: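 Cell-free TR-FRET binding assay with extracted human FXR protein, agonist format, read 1 h after dosing. Primary screen at 25 uM single concentration in duplicate, actives retested in concentration series; gain of signal versus DMSO.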
# rat Monoamine Oxidase, MAO-B, Peripheral (MAOBP), Maob (gene 25750), sequence (P19643 whole entry, looked up): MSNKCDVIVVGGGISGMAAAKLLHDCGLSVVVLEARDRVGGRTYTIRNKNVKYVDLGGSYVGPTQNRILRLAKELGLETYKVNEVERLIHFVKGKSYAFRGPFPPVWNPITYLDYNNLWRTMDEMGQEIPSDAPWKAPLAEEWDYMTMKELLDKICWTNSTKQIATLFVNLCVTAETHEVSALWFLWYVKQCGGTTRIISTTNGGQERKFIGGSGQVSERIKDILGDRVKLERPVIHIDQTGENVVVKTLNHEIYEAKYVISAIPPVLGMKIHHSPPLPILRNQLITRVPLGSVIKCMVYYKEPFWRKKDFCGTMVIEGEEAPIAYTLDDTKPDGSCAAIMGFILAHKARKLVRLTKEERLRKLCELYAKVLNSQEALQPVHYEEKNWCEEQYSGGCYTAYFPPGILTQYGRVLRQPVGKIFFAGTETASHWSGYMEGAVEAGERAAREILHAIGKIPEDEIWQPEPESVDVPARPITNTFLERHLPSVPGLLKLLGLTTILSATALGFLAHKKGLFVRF
# human Phosphatase and Tensin Homolog (PTEN), PTEN (gene 5728), sequence (P60484 whole entry, looked up): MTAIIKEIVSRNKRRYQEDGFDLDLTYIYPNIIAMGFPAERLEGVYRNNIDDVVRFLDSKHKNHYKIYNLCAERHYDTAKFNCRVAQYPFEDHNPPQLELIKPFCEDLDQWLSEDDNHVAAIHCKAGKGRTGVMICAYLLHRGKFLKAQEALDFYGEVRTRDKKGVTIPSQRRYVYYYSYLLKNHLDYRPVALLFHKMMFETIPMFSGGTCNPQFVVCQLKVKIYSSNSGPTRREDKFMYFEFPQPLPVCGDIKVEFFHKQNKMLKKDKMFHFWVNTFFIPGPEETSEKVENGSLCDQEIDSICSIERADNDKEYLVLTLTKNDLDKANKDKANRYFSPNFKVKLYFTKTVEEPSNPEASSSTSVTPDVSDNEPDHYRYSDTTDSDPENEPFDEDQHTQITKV
# Androgen receptor (Homo sapiens), sequence (P10275 whole entry, looked up, the tested form may be a part): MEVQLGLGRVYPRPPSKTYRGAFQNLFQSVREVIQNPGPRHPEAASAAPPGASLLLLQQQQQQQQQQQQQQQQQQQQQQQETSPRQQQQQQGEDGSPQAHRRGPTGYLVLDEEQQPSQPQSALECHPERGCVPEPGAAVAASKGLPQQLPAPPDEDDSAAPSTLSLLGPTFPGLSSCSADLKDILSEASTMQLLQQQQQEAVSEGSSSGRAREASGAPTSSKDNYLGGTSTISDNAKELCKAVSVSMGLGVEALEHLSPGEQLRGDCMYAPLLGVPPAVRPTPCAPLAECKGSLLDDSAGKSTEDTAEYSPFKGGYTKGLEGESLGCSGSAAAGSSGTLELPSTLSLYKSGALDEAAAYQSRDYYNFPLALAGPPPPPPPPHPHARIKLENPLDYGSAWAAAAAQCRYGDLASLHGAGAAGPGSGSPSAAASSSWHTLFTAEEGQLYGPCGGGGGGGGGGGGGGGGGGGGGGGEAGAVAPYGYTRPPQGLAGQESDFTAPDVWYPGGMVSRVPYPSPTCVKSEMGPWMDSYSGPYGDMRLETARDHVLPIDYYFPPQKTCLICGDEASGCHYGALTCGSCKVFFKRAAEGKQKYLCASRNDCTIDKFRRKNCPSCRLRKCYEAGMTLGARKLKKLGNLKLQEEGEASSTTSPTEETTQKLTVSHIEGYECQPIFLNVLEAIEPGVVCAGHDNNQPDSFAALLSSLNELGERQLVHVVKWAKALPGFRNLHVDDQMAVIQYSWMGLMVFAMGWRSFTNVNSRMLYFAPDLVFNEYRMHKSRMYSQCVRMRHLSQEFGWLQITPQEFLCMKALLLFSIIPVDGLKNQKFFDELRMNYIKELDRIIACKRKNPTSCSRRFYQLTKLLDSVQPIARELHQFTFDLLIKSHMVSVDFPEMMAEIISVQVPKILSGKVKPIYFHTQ
# human Caspase 10 (CASP10), CASP10 (gene 843), sequence (Q92851 whole entry, looked up): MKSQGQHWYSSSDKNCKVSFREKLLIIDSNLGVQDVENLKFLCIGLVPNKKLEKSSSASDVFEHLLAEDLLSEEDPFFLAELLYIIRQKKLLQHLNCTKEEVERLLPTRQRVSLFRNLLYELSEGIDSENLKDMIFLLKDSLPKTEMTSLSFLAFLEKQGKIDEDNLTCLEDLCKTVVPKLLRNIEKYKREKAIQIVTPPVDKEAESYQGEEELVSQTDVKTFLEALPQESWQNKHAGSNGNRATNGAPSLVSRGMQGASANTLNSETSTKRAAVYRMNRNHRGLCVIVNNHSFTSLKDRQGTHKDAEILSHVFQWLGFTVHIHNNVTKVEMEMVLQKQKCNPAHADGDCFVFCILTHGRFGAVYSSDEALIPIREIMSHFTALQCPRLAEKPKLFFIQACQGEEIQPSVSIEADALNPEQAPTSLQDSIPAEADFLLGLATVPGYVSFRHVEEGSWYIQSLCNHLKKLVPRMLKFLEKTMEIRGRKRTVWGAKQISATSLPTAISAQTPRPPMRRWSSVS
# rat Oxytocin Receptor (OXT), Oxtr (gene 25342), sequence (P70536 whole entry, looked up): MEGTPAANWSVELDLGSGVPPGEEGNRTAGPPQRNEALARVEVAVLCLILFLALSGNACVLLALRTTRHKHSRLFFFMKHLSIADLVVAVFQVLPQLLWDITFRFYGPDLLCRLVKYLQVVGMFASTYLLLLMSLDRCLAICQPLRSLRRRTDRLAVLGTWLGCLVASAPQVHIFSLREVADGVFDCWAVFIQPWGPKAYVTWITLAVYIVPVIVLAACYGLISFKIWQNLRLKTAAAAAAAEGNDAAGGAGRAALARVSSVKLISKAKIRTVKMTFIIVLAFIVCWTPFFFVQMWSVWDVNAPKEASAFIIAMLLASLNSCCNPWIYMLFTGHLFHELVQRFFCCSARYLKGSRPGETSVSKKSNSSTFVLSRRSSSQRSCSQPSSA
# rat Monoamine Oxidase, MAO-B, Central (MAOBC), Maob (gene 25750), sequence (P19643 whole entry, looked up): as the sequence (P19643 whole entry, looked up) above
# Norway rat Vesicular Monoamine Transporter (VMAT2), neurotransmitter transporter, Slc18a2 (gene 25549), sequence (Q01827 whole entry, looked up): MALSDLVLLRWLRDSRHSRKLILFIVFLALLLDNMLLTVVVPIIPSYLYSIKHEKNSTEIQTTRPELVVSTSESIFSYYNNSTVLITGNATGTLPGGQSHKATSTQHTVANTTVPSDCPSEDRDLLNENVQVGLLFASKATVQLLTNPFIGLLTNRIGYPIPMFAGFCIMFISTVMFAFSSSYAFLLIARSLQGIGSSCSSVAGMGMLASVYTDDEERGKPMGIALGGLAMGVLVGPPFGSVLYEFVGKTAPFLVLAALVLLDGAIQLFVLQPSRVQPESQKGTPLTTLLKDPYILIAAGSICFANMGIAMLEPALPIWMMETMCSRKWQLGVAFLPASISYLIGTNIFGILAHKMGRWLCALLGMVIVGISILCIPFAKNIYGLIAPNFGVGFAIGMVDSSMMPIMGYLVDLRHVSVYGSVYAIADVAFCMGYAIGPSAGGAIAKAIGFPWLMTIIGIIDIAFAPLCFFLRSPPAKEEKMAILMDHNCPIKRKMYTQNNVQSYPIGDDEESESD
# human Epidermal Growth Factor Receptor (EGFR), EGFR (gene 1956), sequence (P00533 whole entry, looked up): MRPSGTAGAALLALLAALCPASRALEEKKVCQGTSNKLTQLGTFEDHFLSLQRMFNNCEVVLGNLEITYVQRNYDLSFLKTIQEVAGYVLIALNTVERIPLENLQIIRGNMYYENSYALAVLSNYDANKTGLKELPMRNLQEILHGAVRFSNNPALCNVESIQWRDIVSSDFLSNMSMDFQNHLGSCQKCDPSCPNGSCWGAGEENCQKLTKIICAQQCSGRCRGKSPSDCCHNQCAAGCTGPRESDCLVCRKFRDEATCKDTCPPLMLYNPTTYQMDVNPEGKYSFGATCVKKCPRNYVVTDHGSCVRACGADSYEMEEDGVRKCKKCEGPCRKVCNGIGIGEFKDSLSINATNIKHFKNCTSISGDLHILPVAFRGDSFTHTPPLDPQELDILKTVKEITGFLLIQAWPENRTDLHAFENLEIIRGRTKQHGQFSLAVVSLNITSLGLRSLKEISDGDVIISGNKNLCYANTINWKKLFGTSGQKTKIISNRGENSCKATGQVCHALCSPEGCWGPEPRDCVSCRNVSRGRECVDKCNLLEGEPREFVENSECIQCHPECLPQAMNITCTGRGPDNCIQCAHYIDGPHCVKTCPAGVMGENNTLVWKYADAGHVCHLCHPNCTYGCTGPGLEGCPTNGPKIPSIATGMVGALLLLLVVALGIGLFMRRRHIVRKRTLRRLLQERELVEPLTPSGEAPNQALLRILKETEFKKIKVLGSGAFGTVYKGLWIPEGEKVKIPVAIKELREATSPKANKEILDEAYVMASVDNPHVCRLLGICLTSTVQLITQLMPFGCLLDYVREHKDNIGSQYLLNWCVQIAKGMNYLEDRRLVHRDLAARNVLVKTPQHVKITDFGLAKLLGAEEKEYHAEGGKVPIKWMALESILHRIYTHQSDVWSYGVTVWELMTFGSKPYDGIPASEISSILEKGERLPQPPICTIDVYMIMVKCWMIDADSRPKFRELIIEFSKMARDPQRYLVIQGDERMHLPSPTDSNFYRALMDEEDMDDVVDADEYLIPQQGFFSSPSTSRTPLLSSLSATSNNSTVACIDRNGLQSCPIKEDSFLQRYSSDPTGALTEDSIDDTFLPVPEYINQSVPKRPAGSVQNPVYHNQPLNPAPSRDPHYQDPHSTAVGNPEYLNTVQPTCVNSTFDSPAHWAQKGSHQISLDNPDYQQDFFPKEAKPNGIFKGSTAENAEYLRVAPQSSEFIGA
smiles,measurement,setting,value
CCC(C)N(C)C(=O)c1cc2ccccc2c(-c2ccccc2Cl)n1 (stereo unspecified),outcome,[1],inactive
same,outcome,[2],inactive
same,outcome,[3],inactive
same,AC50,[4],10.2 µM (active)
same,outcome,[5],inactive
same,AC50,[6],9.67 µM (active)
CC1(C)[C@H](C(=O)OCc2cccc(Oc3ccccc3)c2)[C@@H]1C=C(Cl)Cl,outcome,[1],inactive
same,AC50,[7],15.7 µM (active)
COCC(C)OCC(C)OCC(C)O (stereo unspecified),outcome,[1],inactive
same,outcome,[8],inactive
same,outcome,[9],inactive
CC=CC(=O)C1=C(C)C=CCC1(C)C,outcome,[1],inactive
same,outcome,[7],inactive
COc1ccc2c(c1)c(CC(=O)O)c(C)n2C(=O)c1ccc(Cl)cc1,outcome,[1],inactive
same,outcome,[10],inactive
O=C(c1ccc(O)cc1O)c1ccc(O)cc1O,outcome,[1],inactive
same,AC50,[11],22.2 µM (active)
same,AC50,[12],25 µM (active)
same,outcome,[13],inactive
same,AC50,[14],0.935 µM (active)
same,AC50,[15],12.9 µM (active)
same,outcome,[3],inactive
same,AC50,[16],6.91 µM (active)
Cc1c2ccccc2c(C)c2c1ccc1ccccc12,outcome,[1],inactive
same,outcome,[10],inactive
same,outcome,[16],inactive
same,outcome,[17],inactive
CCN(Cc1cccnc1)C(=O)c1cccc(Cl)c1[C@]1(C)C(=O)N(Cc2ccc(OC)cc2OC)c2ccc(Cl)cc21,outcome,[1],inactive
same,outcome,[18],inactive
same,outcome,[3],inactive
same,AC50,[16],2.51 µM (active)
same,AC50,[19],0.0728 µM (active)
same,AC50,[20],15.1 µM (active)
OCCCCl,outcome,[1],inactive
same,outcome,[7],inactive
O=[N+]([O-])c1ccc(CO)cc1,outcome,[1],inactive
same,outcome,[7],inactive
CC(C)CCOCCC(C)C,outcome,[1],inactive
same,outcome,[7],inactive
Clc1cc(Cl)c(-c2c(Cl)c(Cl)cc(Cl)c2Cl)cc1Cl,outcome,[1],inactive
same,AC50,[7],12.5 µM (active)
